Results as given in the antibiotic and cytotoxicity screens of Wong et al. (2023).
Out of some 39,000 compounds screened, about 3,300 (8.5%) were called active. The full list was thinned out, with actives kept by preference.

Tested on: HepG2
Assay: cytotoxicity call (relative viability < 0.9)
Settings: 10 µM

SMILES	cytotoxicity call
Cc1ccc(S(=O)(=O)N(C)C[C@@H]2Oc3ccc(NS(=O)(=O)c4ccc(F)cc4)cc3C(=O)N([C@@H](C)CO)C[C@H]2C)cc1	inactive
C[C@@H]1CCCCO[C@@H](CN(C)Cc2ccc(Cl)c(Cl)c2)[C@@H](C)CN([C@@H](C)CO)C(=O)c2cc(NS(=O)(=O)c3ccc(F)cc3)ccc2O1	inactive
COc1ccc(S(=O)(=O)Nc2ccc3c(c2)[C@@H]2C[C@H](CC(=O)NCC4CC4)O[C@@H](CO)[C@@H]2O3)cc1	inactive
O=C(NO)c1ccc(C(=O)N/N=C/[C@H](O)[C@@H](O)[C@H](O)[C@H](O)CO)cc1	inactive
C[C@@H]1CN([C@@H](C)CO)C(=O)c2cc(C#CCN(C)C)cnc2O[C@H]1CN(C)S(=O)(=O)c1cn(C)cn1	inactive
COc1ccc(S(=O)(=O)Nc2ccc3c(c2)CC(=O)N([C@@H](C)CO)C[C@@H](C)[C@H](CN(C)Cc2ccc(-c4ccccc4)cc2)O3)cc1	active
COc1ccc(CN(C)C[C@H]2Oc3c(NC(=O)Nc4cccc5ccccc45)cccc3C(=O)N([C@H](C)CO)C[C@H]2C)cc1	inactive
O=c1c2ccccc2oc2ccc(O)cc12	inactive
C[C@H](CO)N1C[C@H](C)[C@@H](CN(C)Cc2ccc3c(c2)OCO3)OCCCC[C@H](C)Oc2ccc(NC(=O)Cc3ccccc3)cc2C1=O	inactive
C[C@@H]1CCCCO[C@@H](CN(C)S(C)(=O)=O)[C@H](C)CN([C@H](C)CO)C(=O)c2cc(NS(=O)(=O)c3cn(C)cn3)ccc2O1	inactive
Cc1ccc2nc(SCc3c(C)c(C)cc(C)c3C)[nH]c2c1	inactive
CC(C)NC(=O)Nc1ccc2c(c1)C(=O)N([C@@H](C)CO)C[C@@H](C)[C@H](CN(C)C(=O)Nc1ccc(F)cc1)OCCCC[C@H](C)O2	inactive
Nc1ccn([C@@H]2C[C@@H](O)[C@H](CO)O2)c(=O)n1	inactive
C[C@H](CO)N1C[C@H](C)[C@H](CN(C)Cc2ccc(Oc3ccccc3)cc2)Oc2c(NC(=O)c3nc4ccccc4s3)cccc2C1=O	inactive
CCN(CC)c1ccc(N2CC=C[C@@]34O[C@@H]5/C=C\CCCOC(=O)[C@@H]5[C@H]3C(=O)N(CCCCCCO)[C@@H]4C2=O)cc1	inactive
C[C@@H]1CCCCO[C@H](CN(C)Cc2ccncc2)[C@@H](C)CN([C@H](C)CO)C(=O)c2cc(NC(=O)Nc3ccc(C(F)(F)F)cc3)ccc2O1	inactive
